# Test results published in PubChem BioAssay AID893 (National Center for Advancing Translational Sciences (NCATS), 2007).
# The campaign covered roughly 75,000 compounds. About 5,700 (7.6%) were called active. Roughly 7% stayed inconclusive and do not appear here. What follows is part of a selection rich in actives, with near analogues and random picks from the rest. Unmarked numbers belong to inactive results. The call rests on the fitted dose curve; in most records, active means well fitted inhibition curve with a large enough effect; inconclusive means small, poorly fitted or top-dose-only effect; inactive means no such curve, though single readings can be large or run the other way.
# Target: 3-hydroxyacyl-CoA dehydrogenase type-2 (Homo sapiens) (UniProt Q99714)
# Assay: qHTS Assay for Inhibitors of HSD17B4, hydroxysteroid (17-beta) dehydrogenase 4; further: nearly all actives have a fitted effect of over 70% in size
# Conditions: recombinant HSD17B10, NADH fluorescence kinetic; series mostly up to 57.1 µM; activity change, negative = inhibition: at the top concentration
# Description: Assay Overview: NIH Molecular Libraries Screening Centers Network [MLSCN] NIH Chemical Genomics Center [NCGC] Structural Genomics Consortium [SGC] Grant number: None HADH2: Hydroxyacyl-Coenzyme A dehydrogenase, type II, was supplied by researchers at the Structural Genomics Consortium, Oxford University lab (PI Udo Oppermann). The mitochondrial enzyme 17-hydroxysteroid dehydrogenase type 10 (HSD17-10) previously classified as type II hydroxyacyl-CoA dehydrogenase (HADH2) catalyzes the NAD+ dependent oxidation of a variety of substrates including acyl-CoAs, androgens and neurosteroids as well as bile acids(Shafqat N, Marschall HU, Filling C, et al. Biochemical Journal. 2003;376(Pt 1):49-60). […] The enzyme was produced by E.coli fermentation as His-tagged recombinant for the purpose of X-ray structure determination, and had been mass-spectrometry characterized. Inhibition of HADH2 activity was screened by utilizing beta-hydroxybutyryl coenzyme A as an electron donor and NAD+ as an electron acceptor/cofactor. An increase in the fluorescence intensity due to conversion of NAD+ to NADH was used to measure the enzyme activity.
# Assay Protocol: Buffer: 100 mM Tris-HCl pH 9.0, containing 0.01 % Tween-20. Reagents/Controls: Buffer in columns 3 and 4 as negative control (no enzyme). Substrate/cofactor solution: 1 mM NAD+ and 90 uM beta-hydroxybutyryl coenzyme A (Sigma-Aldrich, St. Louis, MO) final concentrations dispensed throughout the plate. Enzyme: 20 nM HADH2 final concentration in columns 1, 2, 5-48. Column 1 is neutral (100% activity). Column 2 contained titration of apomorphine (Sigma-Aldrich, A 4393, PubChem CID 2215, top concentration 500 uM, then 1:2 dilution in duplicate) Assay Steps: Three uL of enzyme were dispensed to 1536-well Greiner black solid bottom plates. Compounds and controls (23 nL) were transferred via Kalypsys PinTool. The plates were incubated for 15 min at room temperature, and then 1 uL of substrate/cofactor solution was added to start the reaction. The plates were immediately transferred to and read every 30 seconds for 4 min on ViewLux High-throughput CCD imager (Perkin-Elmer) using 360 nm excitation and 450 nm emission fluorescence protocol. The fluorescence intensity difference between the last and the first time points was used to compute reaction progress.
# On the % scale 0 is the no-effect control and ±100 the full control effect; potency means the concentration at half of the fitted maximal effect.
Structure (SMILES),"activity change, negative = inhibition",Potency
CCC(=O)c1ccc(OCC(O)CN2CC(C)OC(C)C2)cc1 (stereo not given),0.889%,–
CN1CCN(c2cc(=O)n(-c3ccc(Cl)cc3)c(=O)[nH]2)CC1,-5.62%,–
O=C(c1ccco1)N1CCN(c2cccc(Cl)c2)CC1,-3.52%,–
CCn1nc(NC(=O)c2ccco2)c2cc3ccc(C)cc3nc21,–,20 µM (active)
CC(C)(C)c1csc(NC2=NS(=O)(=O)c3ccccc32)n1,-14.2%,–
Cc1ccsc1-c1nc(CSCC(=O)NCCN2CCCC2)c(C)o1,–,31.6 µM (active)
O=C(C(Cc1ccccc1)n1cccc1)N1CCN(C2CCCCC2)CC1 (stereo not given),-2.66%,–
C=CCn1c(C(C)NC(=O)CC)nc2ccccc21 (stereo not given),-4.61%,–
Cn1c(=O)c2c(nc(CN3CCOCC3)n2Cc2ccccc2)n(C)c1=O,3.8%,–
CC(=O)OCC(COC(C)=O)OC(C)=O,3.21%,–
CCn1nnc(NC(=O)c2c(OC)cccc2OC)n1,6.62%,–
CC(C)c1nc2oc3c(N4CCN(C)CC4)ncnc3c2c2c1CCC2,11.4%,–
COc1cc(OC)c(C(=O)NC2CCCCCC2)cc1OC,-14%,–
Cc1nc2ccc(S(=O)(=O)NC(C(=O)N3CCCCCC3)C(C)C)cc2s1 (stereo not given),4.54%,–
C/C(CCN1CCc2nc(-c3ccccc3)c(-c3ccccc3)cc2C1)=N\O[C@@H](C)c1cn([C@@H]2COC[C@@H]2O)nn1,2.35% [at 11.4 µM],–
O=C(O)c1c(Br)c(Br)c(Br)c(Br)c1C1c2ccc(O)cc2Oc2cc(O)ccc21,–,0.794 µM (active)
CCOC(=O)c1sc(NC(=O)CSc2ncccn2)c(C#N)c1C,3.84%,–
COc1cccc(C2/C(=C(/O)c3ccncc3)C(=O)C(=O)N2CCCN(C)C)c1 (stereo not given),-1.78%,–
CCOC(=O)N1CCN(C(=O)c2ccc3nc4cc(Cl)ccc4c(=O)n3c2)CC1,–,1 µM (active)
CCN(CC)S(=O)(=O)c1cccc(C(=O)Nc2ccccc2)c1,2.56%,–
O=C1NC(=O)[C@@](Cc2ccccc2)(c2cccnc2)N1,-1.35% [at 11.4 µM],–
CCC(=O)c1ccc(OCC(O)CN2C(=O)NC(C)(C)C2=O)cc1 (stereo not given),6.49%,–

Structure (SMILES),"activity change, negative = inhibition",Potency
COc1ccc2[nH]c3ccc(OC)cc3c2c1,–,25.1 µM (active)
CCCCCCN(C(=O)CCCCCN1C(=O)NC(c2ccc(C(F)(F)F)cc2)C(C(=O)OCc2ccccc2)=C1C)C(C(=O)NCCCC)c1ccc(OCC(=O)OC)c(C(=O)OC)c1 (stereo not given),-15.2%,–
c1ccc(-c2oc3ncnc(N4CCOCC4)c3c2-c2ccccc2)cc1,–,10 µM (active)
CC1(C)OC2CC3C4CCC5=CC(=O)CCC5(C)C4(F)C(O)CC3(C)[C@]2(C(=O)CCl)O1 (stereo not given in full),-11.4%,–
COCCn1nnnc1C(c1cc2ccc(OC)cc2[nH]c1=O)N1CCc2ccccc2C1 (stereo not given),-12%,–
COc1cc(OC)c(NC(=O)c2ccc(Br)o2)cc1Cl,-11.6%,–
O=C(Nc1ccncc1)c1cc2ccccc2o1,10.3%,–
COc1cc(C2C(C(=O)Nc3ccccc3OC)=C(C)Nc3ncnn32)ccc1O (stereo not given),4.6%,–
Cc1ccc(C)n1C(Cc1ccccc1)C(=O)O (stereo not given),–,10 µM (active)
N#Cc1c(NC(=O)CCCN2C(=O)c3ccccc3C2=O)oc(-c2ccccc2)c1-c1ccccc1,5.71%,–
Cc1cccc(CNc2ccnc(-c3cccnc3)n2)c1,-10.9%,–
Cc1nn2c3cc(N4CCOCC4)ccc3nc2c2ccccc12,-4.24%,–
Cc1ncn(C23CC4CC(CC(O)(C4)C2)C3)n1,12.4%,–
CSc1nnc(-c2ccncc2)n1CCCN1CCCC1=O,-3.99%,–
CC(=O)N(Cc1cccs1)C1CCOC(C)(C)C1 (stereo not given),-3.43%,–
CCCCn1nnnc1NCc1cc(OC)c(OC)c(OC)c1,13.8%,–
CCOC(=O)c1cc(NC(=O)SCC(=O)O)c(C)nc1C,-8.8%,–
C=CCOc1ccc(/C=N/n2cncn2)cc1OC,–,15.8 µM (active)
CC(=O)NC1=NC(=O)CS1,9.12%,–
Cn1cccc1Cc1nnc(SCC(=O)NCCc2ccccc2)n1-c1ccc(F)cc1,3.88%,–
Cc1ccc2nc(-c3ccccc3)cc(C(=O)O)c2c1,-22.3%,–
O=c1c(O)c(-c2ccc(O)cc2)oc2ccccc12,–,25.1 µM (active)

Structure (SMILES),"activity change, negative = inhibition",Potency
CC(Cc1ccccc1)C(=O)N(C)Cc1ccccc1 (stereo not given),-7.16%,–
CC1CCCN(C(=O)c2ccc3c(c2)C(=O)N(CCC2=CCCCC2)C3=O)C1 (stereo not given),-6.99%,–
Fc1ccc2nc(Nc3nc4c(s3)CCCC4)sc2c1,–,25.1 µM (active)
Cc1cccc(OCc2nnc(SCn3nnc4ccccc4c3=O)o2)c1,-9.02%,–
Cc1nc2ccccc2c(=O)n1CCCn1ccnc1,2.75%,–
Cc1ccc(SCCN2C(=O)NC(C)(C)C2=O)cc1,5.53%,–
CCCOC(=O)Nc1sc2c(c1C(=O)OCC)CCC2,1.55%,–
O=C(c1ccc(O)cc1)c1ccc(C(=O)O)c(C(=O)O)c1,-7.84%,–
CC1=C(C(=O)Nc2ccc(Cl)cc2)C(c2ccco2)NC(=O)N1 (stereo not given),-1.26%,–
Cc1cc(C)cc(OCc2nnc(SCC(=O)Nc3ccccc3)o2)c1,8.07%,–
O=C(CCC(=O)c1cccs1)NCc1ccccc1,9.75%,–
NC(=NC(=O)c1ccccc1)C1=C(O)CCC1=O,2.94%,–
CCC(=O)Oc1cccc(C(=O)Nc2ccc(-c3nnc(-c4ccco4)o3)cc2)c1,–,20 µM (active)
COc1ccc(S(=O)(=O)N2CCCC(C(=O)N3CCN(C)CC3)C2)cc1C (stereo not given),10.7%,–
CN(C)C(=O)/N=N\C(=O)N(C)C,-21.2%,–
COc1ccccc1C(=O)NCCn1cc(SCC(=O)NCc2ccco2)c2ccccc21,-14.1%,–
CCn1ncc(Br)c1C(=O)Nc1cc(C)ccc1F,7.14%,–
Cc1c(C(=O)OCC(=O)N(CCC#N)c2ccccc2)oc2c1ccc1ccccc12,–,31.6 µM (active)
Cn1c2c(c(=O)n(C)c1=O)C1c3ccccc3OCC1C(C)(C)O2 (stereo not given),0.573%,–
CCOC(=O)n1c(SCC(=O)N(CC)CC)nc2ccccc21,3.57%,–
COc1ccc2oc(=O)c(C(=O)N3CCN(c4ccccc4F)CC3)cc2c1,–,25.1 µM (active)
CCCOc1cccc(C(=O)Nc2nnn(CCC)n2)c1,11.2%,–

Structure (SMILES),"activity change, negative = inhibition",Potency
Cc1ccc(Cn2ccc(NC(=O)C3C4CCC(C4)C3C(=O)O)n2)cc1 (stereo not given),-2.8%,–
CC(C)[C@@H](OCc1ccccc1)[C@H](C)/C=N\OC[C@@H](C)[C@H](OCc1ccccc1)C(C)C,2.53% [at 11.4 µM],–
COc1ncc2nc(-c3ccc(Cl)cc3)c(=O)n(C)c2n1,–,31.6 µM (active)
CCOC(=O)N1CCN(C(=O)c2cc3c(-c4ccc(Cl)cc4)nn(C)c3s2)CC1,5.07%,–
C[N+](C)(CCCCCC[N+](C)(C)CCCN1C(=O)c2cccc3cccc(c23)C1=O)CCCN1C(=O)c2cccc3cccc(c23)C1=O,–,25.1 µM (active)
CC(=O)CC(C)C,5.18%,–
O=C(CCS(=O)(=O)Cc1ccccc1F)NCCCN1CCCCC1,-0.743%,–
CCc1c(C)sc(NC(=O)OC)c1C(=O)N1CCOCC1,0.217%,–
CCN(CC)c1ccc2oc(=O)c(C)nc2c1,-25.8%,–
CC1CC[C@@]23CCC4(C)[C@@]5(C)CCC6C(C)(C)C(O)CC[C@@]6(C)C5C=C[C@@]4(OC2=O)C3C1C (stereo not given in full),-0.0461%,–
CCOC(=O)c1c(NC(=O)c2cccs2)sc(C)c1C,4.57%,–
O=C1CC(c2ccccc2)C(=O)N1c1cccc(O)c1 (stereo not given),3.33%,–
O=C1CCCN1CCCNc1ncnc2c1[nH]c1ccccc12,–,31.6 µM (active)
CCOC(=O)N1CCN(Cc2nc3c(c(=O)n(C)c(=O)n3C)n2Cc2ccccc2)CC1,12.7%,–
CCOc1cc2[nH]c(=S)n(CCCN3CCCC3=O)c(=O)c2cc1OCC,-20.1%,–
COc1ccc(N2CCN(C(=O)CSc3nnc4ncccn34)CC2)cc1,-1.15%,–
C/C=C/C=C/C(=O)O,7.5%,–
CN1CCCc2cc(C#N)c(=O)[nH]c21,–,15.8 µM (active)
CCCCNc1nc2c(c(=O)[nH]c(=O)n2C)n1CCOc1ccccc1,9.4%,–
CN(CCc1ccccn1)S(=O)(=O)c1ccc2c3c(cccc13)C(=O)N2,–,31.6 µM (active)
O=C1c2oc3ccccc3c(=O)c2C(c2cccc(O)c2)N1c1ccccn1 (stereo not given),-1.25%,–
CSc1sc(C)cc1C1C(C#N)=C(N)N(c2cccnc2)C2=C1C(=O)CCC2 (stereo not given),–,15.8 µM (active)

Structure (SMILES),"activity change, negative = inhibition",Potency
CC(C)c1ccc(NS(=O)(=O)c2cn(C)c(=O)n(C)c2=O)cc1,–,inactive
O=C(Nc1cccc(F)c1)c1ccc(S(=O)(=O)N2CCCC2)cc1,1.79%,–
CCOC(=O)C1=C(CC)Nc2ccccc2N=C1NC(=O)c1cccc(S(=O)(=O)N2CCCC2)c1,-10.6%,–
COCCN(CC(=O)Nc1ccccc1C)S(=O)(=O)c1ccc(S(=O)(=O)N2CCCC2)cc1,-15%,–
Cc1ccccc1NC(=O)Cc1nnc(SCC(=O)N2CCN(c3ccccc3)CC2)n1C,-23.9%,–
CCn1cc(C(=O)NC2CCCCCC2)c(=O)c2cc(S(=O)(=O)N3CCCCC3)ccc21,-5.45%,–
O=C1c2cccnc2C(=O)N1Cc1cccs1,5.59%,–
COC(=O)c1ccc(C(NC(=O)OCc2ccccc2)/C(C)=C/[C@@H](C)C(=O)NCc2cc(C)on2)cc1 (stereo not given in full),-4.34%,–
O=C1C(c2[nH]c3ccccc3c2O)=Nc2ccccc21,–,31.6 µM (active)
Cc1ccc2c(CSc3nncs3)cc(=O)oc2c1,–,12.6 µM (active)
Cc1cc(=O)oc(C)c1C(=O)Nc1cnc2ccccc2c1,-0.842%,–
CC(Sc1nc2ccccc2c(=O)n1Cc1ccco1)C(=O)c1ccccc1 (stereo not given),7.76%,–
COc1ccc(CC(=O)c2ccc(O)cc2O)cc1OC,-8.11%,–
CCOC(=O)CN1C(=O)C(O)(CC(=O)c2ccccn2)c2ccccc21 (stereo not given),-5.79%,–
Cn1cccc1C(=O)Nc1nccs1,1.39%,–
CC(c1cccnc1)N(CCN(C)C)C(=O)Nc1ccc(Cl)c(Cl)c1 (stereo not given),5.22%,–
CC(=O)Oc1c2c(c3c(c1CC=C(C)C)O[C@@]14C(=CC5CC1C(C)(C)OC4(C/C=C(\C)C(=O)O)C5=O)C3=O)OC(C)(CCC=C(C)C)C=C2 (stereo not given in full),–,20 µM (active)
Cc1ccccc1CSc1nnc(-c2ccccn2)n1N,4.98%,–
O=C(O)CCCCC(=O)O,2.81%,–
CC/C(=N\O)C(C)(C)/[N+]([O-])=C/c1ccc(Br)cc1,15.6%,–
CCCn1c(-c2ccc(F)cc2)nc2c(NCC3CCCN3CC)nc(C)nc21 (stereo not given),–,31.6 µM (active)
Cn1c(COc2ccc(Cl)cc2)nc2ccccc2c1=O,-28.2%,–
